These results are taken from PubChem BioAssay (Tox21).

Values joined by “and” are separate entries in the source; they are usually repeats but may differ in a detail not shown here. Equal entries are not always repeated. Records with an inconclusive call do not appear. Some compounds were tested as several samples or in several runs, with calls that do not always agree. Active and inactive are the calls of the source. Unless noted, calls come from the whole dose curve; as a rule, active = well fitted curve in the direction sought with a large enough effect in the repeat runs; inconclusive = weak or mixed curves; inactive = no such curve, though single readings can be large; an effect the other way counts as inactive or inconclusive.

The nature of assay [1]: qHTS assay for small molecule agonists of the p53 signaling pathway (AID 651631; calls by dose curve; note: nearly all actives have a fitted effect of over 15% in size; note: potency is the fitted concentration of half-maximal effect). Put shortly: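 p53RE-bla HCT-116 cells; compounds 16 h, 37 °C; LiveBLAzer B/G FRET substrate 2 h RT; fluorescence intensity read-out, qHTS format.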
In general terms: qHTS replaces the single test concentration by a dilution series.

Assay [2] can be described thus: qHTS assay for small molecules that induce genotoxicity in human embryonic kidney cells expressing luciferase-tagged ATAD5 (AID 651632). Note: nearly all actives have a fitted effect of over 15% in size. Note: potency is the fitted concentration of half-maximal effect. A digest of the protocol:
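HEK293T cells carrying a luciferase reporter tagged to ATAD5 were exposed to compound or DMSO vehicle for 16 hr at 37C, 5% CO2. Amplite was added, and after 30 min at room temperature luciferase activity was read as a marker of ATAD5 induction.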

Assay [3] is described as follows: qHTS assay for small molecules that induce genotoxicity in human embryonic kidney cells expressing luciferase-tagged ATAD5 - cell viability (AID 651634; calls by dose curve; note: nearly all actives have a fitted effect of over 25% in size; note: potency is the fitted concentration of half-maximal effect). A digest of the protocol: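 HEK293T cells expressing luciferase-tagged ATAD5 were exposed to compound or DMSO for 15.5 hr at 37C, 5% CO2. Viability was then read as live-cell protease activity by CellTiter-Fluor fluorescence after 30 min at 37C.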

Assay [4] can be described thus: qHTS assay for small molecule disruptors of the mitochondrial membrane potential - cell viability (AID 720634; calls by dose curve;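 note: human HepG2 liver cancer cells; series mostly up to about 83 µM; nearly all actives have a fitted effect of over 20% in size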). A digest of the protocol:
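HepG2 cells seeded overnight at 37 C, then exposed to compound or DMSO for 1 hr at 37 C, 5% CO2. m-MPI dye added, then CellTiter-Glo for 30 min at room temperature; viability read as ATP luminescence.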

Assay [5] is described as follows: qHTS assay for small molecule disruptors of the mitochondrial membrane potential (AID 720635). Note: potency is the fitted concentration of half-maximal effect. Put shortly: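 Mitochondrial membrane potential tracked with Mito-MPS dye, red aggregates (ex 540/em 590 nm) against green monomers (ex 490/em 535 nm). Compound treatment 1 hr at 37C, dye 30 min in HepG2.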
Assay [6] is described as follows: qHTS assay to test for compound auto fluorescence at 590 nm (red) in HepG2 cells (AID 720674). A digest of the protocol: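 1 hr compound incubation on HepG2 cells, 37 C, 5% CO2; plate read ex 540 nm / em 590 nm; intensities reported as Rose Bengal sodium equivalents.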
Assay [7] can be described thus: qHTS assay to test for compound auto fluorescence at 535 nm (green) in HepG2 cells (AID 720675).
A short description of assay [8]: qHTS assay to test for compound auto fluorescence at 590 nm (red) in HEK293 cells (AID 720679). Put shortly:
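Intensity at 540nm excitation and 590nm emission is reported as Rose Bengal sodium-equivalent autofluorescence. Measurements followed overnight exposure (37C, 5% CO2) of HEK293 cells, 2,000 per well, to 23 nL compound.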

Assay [9] can be described thus: qHTS assay to test for compound auto fluorescence at 460 nm (blue) in HEK293 cells (AID 720678). A digest of the protocol: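 HEK293, 2,000 cells/well, 10% dialyzed FBS; attach 4-5 hr 37C; pin compound or DMSO; o/n 37C/5% CO2; fluorescence 405/460 nm; triamterene-equivalent units.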
Assay [10] in a line: qHTS assay for small molecule agonists of the p53 signaling pathway - cell viability (AID 651633; calls by dose curve; note: nearly all actives have a fitted effect of over 30% in size; note: potency is the fitted concentration of half-maximal effect). Put shortly:
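Viability counter-read: CellTiter-Glo luminescence (30 min, room temperature) in the same p53RE-bla plates. These plates had been exposed to compounds for 16 h at 37 C.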
% is set by controls: 0 for no effect and ±100 for the full control effect.

Take `CCC[C@H](N[C@@H](C)C(=O)N1[C@H](C(=O)O)C[C@@H]2CCCC[C@@H]21)C(=O)OCC`: the Potency entry in [1], in [2], in assay [3], in assay [4], in assay [5] and in [7] was “inactive” throughout. The compound was called inactive in assay [6] and in assay [8].
Consider `CCN1CCCC1CNC(=O)c1cc(S(=O)(=O)CC)c(N)cc1OC` (stereo not given), for which the Potency entry in [1], in [2], in assay [3], in [4], in [5] and in assay [7] was “inactive” in each case. The outcome in assay [6] and in assay [8] was inactive.
In the case of `CCCC(=O)c1ccccc1`, the Potency result in assay [1], in assay [2], in assay [3], in [4], in assay [7] and in assay [9] was “inactive” each time. In addition, the compound was called inactive in assay [6] and in assay [8].
As for `Cc1cccc([N+](=O)[O-])c1C(=O)O`, the Potency entry in assay [1], in [2], in [10], in assay [3], in [5] and in assay [7] was “inactive” throughout. In assay [9], the Potency result was “inactive”. The compound was classed as inactive in assay [6] and in assay [8].
For the compound `NC(N)=Nc1nc(CSCC/C(N)=N/S(N)(=O)=O)cs1`, the Potency result in assay [1], in [2], in assay [3], in assay [4], in [5] and in assay [7] was “inactive” in each case. Moreover, the Potency result in assay [9] was “inactive”. Besides, the compound was called inactive in assay [6] and in assay [8].
Turning to `OCC(CO)N[C@H]1C[C@](O)(CO)[C@@H](O)[C@H](O)[C@H]1O`, the Potency result in assay [1], in assay [2], in [10], in assay [3], in assay [5] and in [7] was “inactive” throughout. In assay [9], the Potency entry was “inactive”. Further, the call in [6] and in [8] was inactive.
As for `C=CC(=O)OCCCCCCCC`, the Potency result in [1], in [2], in assay [3], in assay [4], in assay [5] and in assay [7] was “inactive” in each case. For the same compound, in assay [9], the Potency result was “inactive”. For the same compound, the call in assay [6] and in [8] was inactive.
With `NCCCCCC(=O)O`, the Potency entry in assay [1], in assay [2], in [3], in assay [4] and in assay [5] was “inactive” throughout. In assay [6], the fluorescence, relative to Rose Bengal was -0.673% [at 18.6 µM] (inactive). Also, the fluorescence, % of fluorescein control in assay [7] was 0.0481% [at 18.6 µM] (inactive). Also, the fluorescence, % of triamterene in [9] is 0.0733% [at 18.6 µM] (inactive). The fluorescence, % of fluorescent control in assay [8] is 0.0137% [at 18.6 µM] (inactive).
Consider `CC(C(O)c1ccc(O)cc1)N1CCC(Cc2ccccc2)CC1` (stereo not given), for which the Potency result in assay [1], in assay [2], in assay [10], in assay [3], in assay [7] and in [9] was “inactive” each time. Further, the outcome in [6] and in [8] was inactive.
With `Cc1cc(C(C)(C)C)c(O)c(C(C)(C)C)c1`, the Potency result in [1], in assay [2], in [10], in assay [3], in assay [7] and in [9] was “inactive” throughout. In addition, the Potency in assay [5] is 48.7 µM (active) and 24.3 µM (active). Further, the compound was classed as inactive in assay [6] and in assay [8].
`CCC(CO)(CO)COCC(CC)(CO)CO`: the Potency result in assay [1], in [2], in assay [3], in assay [5], in assay [7] and in assay [9] was “inactive” in each case. In addition, the compound was classed as inactive in assay [6] and in assay [8].
Take `Cc1cc(Cc2cc(C)cc(C(C)(C)C)c2O)c(O)c(C(C)(C)C)c1`: the Potency in [1] was 30600 nM (active); in [3], 61.4 µM (active) and 61.1 µM (active); in assay [5], 1.23 µM (active) and 1.09 µM (active). Moreover, the Potency entry in [2] and in assay [7] was “inactive” each time. The compound was called inactive in assay [6] and in assay [8].
With `CC(C)(C)NCC(O)c1cc(O)cc(O)c1` (stereo not given), the Potency entry in assay [1], in assay [2], in assay [10], in assay [3], in [5] and in [7] was “inactive” each time. Moreover, the Potency result in [9] is “inactive”. The compound was classed as inactive in assay [6] and in assay [8].
On to `CC[C@H]1CN2CCc3cc(OC)c(OC)cc3[C@@H]2C[C@@H]1C[C@H]1NCCc2cc(OC)c(OC)cc21`, for which the Potency in [1] is 38.7 nM (active); in assay [3] it was 168 nM (active) and 194 nM (active). For the same compound, the Potency result in assay [2], in assay [4], in assay [7] and in assay [9] was “inactive” throughout. Besides, the compound was classed as inactive in assay [6] and in [8].
On to `Cc1scc2c1N(C(=O)CN1CCN(C)CC1)c1ccccc1NC2=O`, for which the Potency result in assay [1], in [2], in [3], in assay [7] and in [9] was “inactive” in each case. The outcome in [6] and in assay [8] was inactive.
As for `CC(=O)OCC1=C(C(=O)O)N2C(=O)[C@@H](NC(=O)Cc3cccs3)[C@H]2SC1`, the Potency result in assay [1], in assay [2], in [10], in [3], in assay [5] and in assay [7] was “inactive” each time. Also, the outcome in assay [6] and in [8] was inactive.
With `CCCNC(C)C(=O)Nc1ccccc1C` (stereo not given), the Potency result in assay [1], in [2], in assay [3], in [4], in [5] and in assay [7] was “inactive” throughout. Moreover, the result in assay [6] and in [8] was inactive.
Take `OCCOCCN1CCN(C(c2ccccc2)c2ccc(Cl)cc2)CC1` (stereo not given): the Potency result in assay [1], in [2], in assay [3], in [7] and in [9] was “inactive” in each case. Also, the Potency result in assay [10] is “inactive and 60.3 µM (active)”. Besides, the outcome in assay [6] and in assay [8] was inactive.
With `CC[C@]1(O)C[C@@H]2CN(CCc3c([nH]c4ccccc34)[C@@](C(=O)OC)(c3cc4c(cc3OC)N(C)[C@H]3[C@@](O)(C(=O)OC)[C@H](OC(C)=O)[C@]5(CC)C=CCN6CC[C@]43[C@@H]65)C2)C1`, the Potency in assay [1] was 42.2 nM (active); in assay [2], 1.19 µM (active) and 266 nM (active); in assay [3] it was 133 nM (active) and 168 nM (active); in assay [5] it was 1.88 µM (active) and 944 nM (active). The Potency entry in [4] and in assay [7] was “inactive” throughout. Moreover, the result in [6] and in assay [8] was inactive.
Regarding `CO[Si](OC)(OC)c1ccccc1`, the Potency result in assay [1], in assay [2], in [10], in assay [3], in assay [5] and in assay [7] was “inactive” in each case. In addition, the call in [6] and in assay [8] was inactive.
